Among the test systems are MST1R; MST4; MTOR; MUSK; MYLK2; MYLK4.
What all share (conditions): concentration: 1 μM, replicates: in singlicate; n = 1
A further assay relates to T1, MRCKB.
T1 construct: gene CDC42BPB

In the next assay the test system is T2, MST1.
T2 construct: gene STK4

The next assay deals with T3, MST2.
T3 construct: gene STK3

The next assay has as its system T4, MST3.
T4 construct: gene STK24
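Also: KINOMEscan kinase panel screen.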

Take `Nc1ncnc2c1ncn2-c1ccc(Cl)cc1` [AH2635]: the “%Inh” value in the assay on MRCKB was 0%; in the assay on MST1R, 17%; with MST1 it was 2%; in the assay with MST2 it was 0%; with MST3, 0%; in the assay with MST4 it was 0%. The “%Inh” value with MTOR worked out at 11%; in the assay on MUSK, 0%; with MYLK2 it was 14%; in the assay with MYLK4, 8%.

Turning to `C[C@@H]1CC[C@H](C(=O)NC2CCCCC2)CN1c1cc(-c2ccc3c(N)n[nH]c3c2)nc(N)n1` [GSK2291363], the “%Inh” value with MRCKB is 15%; in the assay with MST1R it was 50%; in the assay on MST1 it was 12%; with MST2, 0%; in the assay on MST3, 14%; in the assay with MST4, 0%. Also, the “%Inh” value in the assay on MTOR was found to be 18%; in the assay on MUSK, 21%; in the assay with MYLK2, 11%; in the assay on MYLK4, 23%.

As to `Cc1cccc(-c2cc(-c3c[nH]nc3-c3ccccn3)ccn2)c1` [GW679395], the “%Inh” value with MRCKB came out at 0%; with MST1R, 60%; in the assay on MST1, 0%; in the assay on MST2, 0%; with MST3, 4%; in the assay on MST4, 0%. Further, the “%Inh” value is reported as 10% in the assay with MTOR, 0% with MUSK, 0% with MYLK2 and 2% with MYLK4.

On to `CCc1nc(-c2cccc(C)c2)c(-c2ccncc2)s1`, for which the “%Inh” value is on record as 0% with MRCKB; 0% with MST1R; 0% in the assay with MST1; 8% in the assay on MST2; 8% in the assay on MST3; 0% in the assay with MST4. Moreover, the “%Inh” value with MTOR amounted to 34%; in the assay on MUSK it was 5%; in the assay on MYLK2, 5%; in the assay on MYLK4, 0%.

In the case of `CN(C)c1cc(-c2ccc3c(N)n[nH]c3c2)nc(N)n1` [GSK2219329], the “%Inh” value with MRCKB came to 0%; in the assay with MST1R, 18%; in the assay on MST1, 1%; in the assay on MST2, 0%; with MST3, 5%; with MST4, 0%. Moreover, the “%Inh” value with MTOR amounted to 1%; in the assay on MUSK, 0%; in the assay with MYLK2, 9%; in the assay on MYLK4 it was 0%.

As to `Cc1ccc(-c2ccc3c(ccc4sc5c(c43)NC[C@@H](C)N=C5N(C)C)n2)cn1`, the “%Inh” value in the assay on MRCKB came to 3%; in the assay on MST1R it was 13%; in the assay on MST1 it was 0%; with MST2 it was 0%; in the assay with MST3, 1%; with MST4, 0%. Further, the “%Inh” value with MTOR came out at 31%; in the assay with MUSK it was 0%; in the assay with MYLK2, 0%; in the assay on MYLK4, 100%.

`O=C(Nc1n[nH]c2cc(-c3ccccc3F)ccc12)C1CC1` [SB-733371]: the “%Inh” value was 0% in the assay with MRCKB; 0% with MST1R; 1% with MST1; 0% in the assay with MST2; 0% with MST3; 0% with MST4. For the same molecule, the “%Inh” value in the assay on MTOR was determined as 0%; with MUSK it was 1%; with MYLK2, 90%; in the assay on MYLK4 it was 4%.

In the case of `COc1cc(Nc2nccc(N3CCC(NC(=O)C(C)c4ccc(Cl)cc4)C3)n2)cc(OC)c1OC` (stereo not drawn) [GSK1379757], the “%Inh” value in the assay with MRCKB was found to be 0%; with MST1R, 37%; in the assay with MST1, 8%; with MST2 it was 5%; in the assay on MST3, 0%; in the assay with MST4 it was 0%. The “%Inh” value is 36% in the assay with MTOR, 0% in the assay on MUSK, 0% with MYLK2 and 0% in the assay on MYLK4.

`CCCC(=O)Nc1n[nH]c2ncc(-c3cccc4ccccc34)cc12` [SB-642057]: the “%Inh” value stood at 17% in the assay with MRCKB; 18% in the assay on MST1R; 5% in the assay with MST1; 0% in the assay on MST2; 6% in the assay on MST3; 0% in the assay on MST4. Moreover, the “%Inh” value with MTOR is 17%; in the assay with MUSK, 11%; in the assay on MYLK2 it was 9%; in the assay on MYLK4, 0%.

With `CCC(=O)c1c(-c2ccccc2)c2cc(Cl)ccc2c(=O)n1Cc1cc(S(C)(=O)=O)n(CCC(C)(C)O)n1`, the “%Inh” value was found to be 0% with MRCKB; 36% in the assay with MST1R; 21% in the assay with MST1; 10% in the assay with MST2; 0% in the assay with MST3; 0% in the assay on MST4. The “%Inh” value in the assay on MTOR stood at 0%; in the assay with MUSK, 17%; in the assay on MYLK2 it was 5%; in the assay with MYLK4, 2%.

Regarding `COc1cccc(-n2cnc3c(N)ncnc32)c1` [SKF-97416], the “%Inh” value in the assay with MRCKB was found to be 0%; in the assay on MST1R, 5%; in the assay with MST1, 0%; in the assay on MST2 it was 0%; in the assay with MST3, 6%; with MST4, 28%. The “%Inh” value came to 19% with MTOR, 5% with MUSK, 6% in the assay with MYLK2 and 26% in the assay on MYLK4.

Consider `FC(F)(F)c1ccc(-c2ncn(CCCN3CCOCC3)c2-c2ccncc2)cc1` [SB-217780], for which the “%Inh” value in the assay with MRCKB is on record as 6%; in the assay with MST1R, 28%; in the assay on MST1, 28%; with MST2 it was 59%; in the assay on MST3 it was 35%; in the assay on MST4, 0%. The “%Inh” value with MTOR was 12%; in the assay on MUSK, 0%; in the assay on MYLK2, 0%; with MYLK4, 4%.

Regarding `O=c1cc(N2CCOCC2)nc2n(Cc3ccc(F)c(Cl)c3)ccn12` [GSK2297099], the “%Inh” value was determined as 0% in the assay on MRCKB; 13% in the assay on MST1R; 0% in the assay with MST1; 16% in the assay on MST2; 0% in the assay with MST3; 0% in the assay with MST4. The “%Inh” value in the assay with MTOR is given as 12%; in the assay with MUSK it was 5%; in the assay on MYLK2 it was 0%; in the assay with MYLK4, 3%.

Turning to `COC(=O)c1c(-c2ccccc2)c2cc(C)ccc2c(=O)n1Cc1ccccc1`, the “%Inh” value in the assay with MRCKB was 0%; with MST1R it was 31%; in the assay on MST1, 0%; with MST2, 21%; in the assay on MST3, 0%; in the assay with MST4, 0%. In addition, the “%Inh” value is given as 0% with MTOR, 12% with MUSK, 0% in the assay on MYLK2 and 0% in the assay with MYLK4.

As for `Cc1cccc(-c2nc(Nc3ccc4c(cnn4C)c3)c3ccccc3n2)n1` [GW876731], the “%Inh” value in the assay with MRCKB amounted to 34%; in the assay on MST1R, 0%; in the assay with MST1 it was 0%; in the assay with MST2, 0%; in the assay on MST3, 0%; with MST4 it was 9%. Also, the “%Inh” value in the assay with MTOR was 0%; in the assay on MUSK, 2%; in the assay with MYLK2 it was 0%; with MYLK4, 33%.

(Values after publication PMC5540273 (PLoS ONE, 2017).)
